We go through 20 molecules from PubChem BioAssay.

One may read the inhibition as the change of the read-out against control, counted positive when it falls.

A number with no mark means an inactive call. For some of these results: Entries with a potency or affinity are not part of this list. Calls of active or inactive are those of the source. Unless noted, how the calls were made is not given here.

Assay [1] can be described thus: antimalarial activity against Dd2 strain (AID 2302;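 active means growth inhibition above 50% at the single 2 µM test dose, taken to imply half-maximal potency below 2 µM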;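 further: 0% = DMSO untreated growth and 100% = chloroquine plus artemisinin killed control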). The settings on record: P. falciparum Dd2 in RBCs, LDH growth readout, 72 h; at 2 µM; hits give high values.
Assay [2] can be described thus: human hepatoma cell viability loss – ATP luminescence, cytotoxicity control for P. falciparum antimalarial project, primary screen (AID 2303;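 active means inhibition above 50%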;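 further: 0% = DMSO wells and 100% = digitonin-killed cells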). The note with it: HepG2 viability, 24-48 h, at 10 µM, hits give high values.
Assay [3] concerns the target L-lactate dehydrogenase (Plasmodium falciparum (isolate CDC / Honduras)) (UniProt Q27743). Description: PfLDH activity inhibition – cell lysate, 3D7 strain, counter-screen for P. falciparum growth inhibition project (AID 2304).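 Further: 0% = vehicle and 100% = reference inhibitor.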 The note with it: P. falciparum 3D7 crude extract, LDH APAD/NBT absorbance; at 2 µM; hits give high values. For orientation: Counterscreens check selectivity or assay interference.

Assay [4] is described as follows: inhibition of 3D7 malaria parasite growth – strain 3D7 (AID 2306).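 Further: 0% = DMSO wells and 100% = chloroquine plus artemisinin control wells.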 The settings on record: P. falciparum 3D7 erythrocytic growth, LDH absorbance, 72 h; at 2 µM; hits give high values.
Assay [5] has as its target Calcium-dependent protein kinase 1 (Plasmodium falciparum (isolate 3D7)) (UniProt P62344). Description: PfCDPK1 kinase inhibitors, biochemical, TCAMS library (AID 1159585; cut-off not given, nearly all actives have IC50 up to about 0.98 µM;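 further: inhibitors leave more ATP so luminescence rises with inhibition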). The settings on record: recombinant PfCDPK1, Kinase-Glo ATP depletion luminescence. (In general: Kinase-Glo reads ATP consumption through a luciferase reaction.)
Assay [6] concerns the target Plasmodium falciparum protein kinase 6 (PK6, PF3D7_1337100) (UniProt Q8IDW1). Description: PfPK6 kinase inhibitors, biochemical, TCAMS library (AID 1159586). The note with it: recombinant PfPK6, Kinase-Glo ATP depletion luminescence.
Assay [7] deals with Protein kinase 7 (PK7), Plasmodium falciparum 3D7 (PF3D7_0213400) (UniProt Q7YTF7). Description: inhibition of Plasmodium PK7 catalytic activity – biochemical, TCAMS antimalarial set, Kinase-Glo luminescence (AID 1159587). The note with it: recombinant PfPK7, Kinase-Glo ATP depletion luminescence.
Assay [8] deals with Calcium-dependent protein kinase 4 (Plasmodium falciparum (isolate 3D7)) (UniProt Q8IBS5). In words: PfCDPK4 kinase inhibitors, biochemical, TCAMS library (AID 1159588; cut-off not given, nearly all actives have IC50 up to about 0.91 µM). The note with it: recombinant PfCDPK4, Kinase-Glo ATP depletion luminescence.
Calcium-dependent protein kinase 4 (Plasmodium falciparum (isolate 3D7)), sequence (Q8IBS5 whole entry, looked up): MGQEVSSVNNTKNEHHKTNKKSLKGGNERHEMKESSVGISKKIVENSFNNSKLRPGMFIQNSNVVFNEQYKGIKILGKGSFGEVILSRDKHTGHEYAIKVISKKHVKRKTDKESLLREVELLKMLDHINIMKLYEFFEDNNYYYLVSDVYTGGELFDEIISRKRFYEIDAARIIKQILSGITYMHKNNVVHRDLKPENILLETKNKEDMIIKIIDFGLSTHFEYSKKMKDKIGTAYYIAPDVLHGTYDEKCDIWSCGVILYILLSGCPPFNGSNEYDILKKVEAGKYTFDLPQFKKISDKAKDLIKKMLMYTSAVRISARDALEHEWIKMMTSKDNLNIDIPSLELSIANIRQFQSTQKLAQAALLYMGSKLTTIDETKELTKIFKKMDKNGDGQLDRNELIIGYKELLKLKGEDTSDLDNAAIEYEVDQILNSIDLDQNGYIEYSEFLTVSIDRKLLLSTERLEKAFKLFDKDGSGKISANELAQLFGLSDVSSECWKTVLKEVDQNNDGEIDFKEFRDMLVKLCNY

L-lactate dehydrogenase (Plasmodium falciparum (isolate CDC / Honduras)), sequence (Q27743 whole entry, looked up): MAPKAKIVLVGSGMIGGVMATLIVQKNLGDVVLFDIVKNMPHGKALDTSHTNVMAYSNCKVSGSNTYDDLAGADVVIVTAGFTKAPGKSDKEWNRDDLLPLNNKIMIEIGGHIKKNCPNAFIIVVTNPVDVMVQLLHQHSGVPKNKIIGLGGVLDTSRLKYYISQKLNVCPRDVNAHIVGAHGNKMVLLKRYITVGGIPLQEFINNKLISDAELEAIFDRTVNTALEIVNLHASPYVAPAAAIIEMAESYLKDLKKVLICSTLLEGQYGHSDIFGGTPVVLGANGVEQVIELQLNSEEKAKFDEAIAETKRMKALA
Plasmodium falciparum protein kinase 6 (PK6, PF3D7_1337100), sequence (Q8IDW1 1-305): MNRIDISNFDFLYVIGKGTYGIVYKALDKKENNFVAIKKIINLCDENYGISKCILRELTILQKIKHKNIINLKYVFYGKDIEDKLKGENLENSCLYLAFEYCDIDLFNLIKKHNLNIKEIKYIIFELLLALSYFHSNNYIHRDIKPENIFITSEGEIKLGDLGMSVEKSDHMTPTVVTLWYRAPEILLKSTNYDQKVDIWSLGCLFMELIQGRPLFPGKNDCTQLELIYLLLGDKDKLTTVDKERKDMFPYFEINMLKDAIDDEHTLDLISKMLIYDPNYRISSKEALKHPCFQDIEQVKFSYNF
Calcium-dependent protein kinase 1 (Plasmodium falciparum (isolate 3D7)), sequence (P62344 whole entry, looked up): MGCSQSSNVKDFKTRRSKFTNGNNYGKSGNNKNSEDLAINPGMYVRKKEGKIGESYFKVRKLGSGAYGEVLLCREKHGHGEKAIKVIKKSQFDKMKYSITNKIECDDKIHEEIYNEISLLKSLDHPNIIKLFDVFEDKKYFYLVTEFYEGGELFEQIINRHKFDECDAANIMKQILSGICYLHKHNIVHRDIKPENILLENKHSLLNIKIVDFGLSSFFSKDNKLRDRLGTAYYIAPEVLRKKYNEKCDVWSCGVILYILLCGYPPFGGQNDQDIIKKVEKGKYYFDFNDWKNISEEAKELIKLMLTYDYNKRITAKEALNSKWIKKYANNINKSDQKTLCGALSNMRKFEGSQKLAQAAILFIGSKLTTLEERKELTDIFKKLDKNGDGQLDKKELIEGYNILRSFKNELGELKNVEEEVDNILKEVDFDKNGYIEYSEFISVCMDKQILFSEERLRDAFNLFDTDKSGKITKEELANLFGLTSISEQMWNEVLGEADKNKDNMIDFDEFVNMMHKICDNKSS
Protein kinase 7 (PK7), Plasmodium falciparum 3D7 (PF3D7_0213400), sequence (Q7YTF7 1-343): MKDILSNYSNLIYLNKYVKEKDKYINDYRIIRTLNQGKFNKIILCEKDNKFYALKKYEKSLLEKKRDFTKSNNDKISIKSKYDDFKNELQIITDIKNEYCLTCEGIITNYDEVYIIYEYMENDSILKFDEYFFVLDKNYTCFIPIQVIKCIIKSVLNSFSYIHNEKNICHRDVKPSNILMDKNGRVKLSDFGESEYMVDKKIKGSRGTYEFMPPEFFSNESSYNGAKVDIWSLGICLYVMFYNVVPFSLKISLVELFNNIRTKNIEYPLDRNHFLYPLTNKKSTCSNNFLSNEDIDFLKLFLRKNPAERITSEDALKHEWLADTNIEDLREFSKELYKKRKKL

With `O=C1OC2(CCN(Cc3cccc(-c4ncc[nH]4)c3)CC2)CN1CCNCc1ccccc1`, the figures for the growth inhibition in assay [1] and in assay [4] were -1% and 94% (active), respectively. For the same molecule, the inhibition is -8% in assay [2] and -1% in assay [3]. Further, the result in assay [5], in assay [6], in assay [7] and in assay [8] was inactive.
Consider `Cc1cccc(/C=C/C(=O)NC2CCC(N3CCC(c4ccccc4C)CC3)CC2)c1` (stereo not given), for which the growth inhibition in assay [1] was 20%; in assay [4], 92% (active). The inhibition was 67% (active) in assay [2] and -3% in assay [3]. The outcome in assay [5], in assay [6], in assay [7] and in assay [8] was inactive.
For the molecule `N#Cc1ccc(CN2CCC(Oc3ccc(NC(=O)c4ccco4)cc3Cl)CC2)cc1`, the growth inhibition is 96% (active) in assay [1] and 95% (active) in assay [4]. The inhibition is 7% in assay [2] and 6% in assay [3]. In addition, the outcome in assay [5], in assay [6], in assay [7] and in assay [8] was inactive.
Consider `Cc1cc(-c2ccc(CN3Cc4ccccc4C3)cc2)ccc1S(=O)(=O)NCCN1CCCC1`, for which the results for the growth inhibition in assay [1] and in assay [4] were 10% and 94% (active), respectively. For the same molecule, the inhibition was 49% in assay [2] and -4% in assay [3]. Besides, the outcome in assay [5], in assay [6], in assay [7] and in assay [8] was inactive.
As to `Cc1c2c(nn1-c1ccccc1)C(c1ccccc1)N(c1ccccc1)C2=O` (stereo not given), the growth inhibition is 96% (active) in assay [1] and 92% (active) in assay [4]. The inhibition is 42% in assay [2] and 1% in assay [3]. The result in assay [5], in assay [6], in assay [7] and in assay [8] was inactive.
Take `CS(=O)(=O)c1ccccc1CNC(=O)c1cccc(-c2ccc(-c3nc4ccc(C(F)(F)F)cc4[nH]3)cc2)c1`: the growth inhibition in assay [1] is 7%; in assay [4] it was 95% (active). Moreover, the results for the inhibition in assay [2] and in assay [3] were 86% (active) and 3%, respectively. Besides, the outcome in assay [5], in assay [6], in assay [7] and in assay [8] was inactive.
With `O=C(/C=C/c1ccc2ccccc2c1)NCC1(c2ccc(-c3ccccc3)cc2)CCOCC1`, the growth inhibition in assay [1] is 34%; in assay [4], 95% (active). Besides, the results for the inhibition in assay [2] and in assay [3] were 9% and 0%, respectively. The outcome in assay [5], in assay [6], in assay [7] and in assay [8] was inactive.
For `COc1cc(C(F)(F)F)cc2[nH]c(CNCCCNc3nc4ccccc4[nH]3)cc12`, the growth inhibition in assay [1] is 2%; in assay [4], 102% (active). Moreover, the inhibition is 59% (active) in assay [2] and 2% in assay [3]. The outcome in assay [5], in assay [6], in assay [7] and in assay [8] was inactive.
For `CN1CCN(c2cc3c(Nc4ccc5c(cnn5Cc5ccccc5)c4)ncnc3cn2)CC1`, the growth inhibition is 35% in assay [1] and 88% (active) in assay [4]. The inhibition was 9% in assay [2] and 5% in assay [3]. The outcome in assay [5], in assay [6], in assay [7] and in assay [8] was inactive.
With `Cc1nc(/N=C(\N)NC(=O)NC2CCCCC2)nc2ccccc12`, the growth inhibition was 99% (active) in assay [1] and 95% (active) in assay [4]. The figures for the inhibition in assay [2] and in assay [3] were 21% and -2%, respectively. Also, the outcome in assay [5], in assay [6], in assay [7] and in assay [8] was inactive.
As for `COc1ccc(Nc2ncc3c(-c4cccc(NC(=O)Cc5ccc(F)cc5)c4)c[nH]c3n2)cc1OC`, the results for the growth inhibition in assay [1] and in assay [4] were 90% (active) and 101% (active), respectively. For the same molecule, the values for the inhibition in assay [2] and in assay [3] were 21% and 8%, respectively. In addition, the result in assay [5], in assay [6], in assay [7] and in assay [8] was inactive.
For `Cc1cc(N)c2cc(NC(=O)/C=C/c3ccccc3)ccc2n1`, the growth inhibition in assay [1] is 68% (active); in assay [4], 102% (active). In addition, the inhibition is 20% in assay [2] and 0% in assay [3]. In addition, the result in assay [5], in assay [6], in assay [7] and in assay [8] was inactive.
`Cc1cccc(C(=O)Nc2ccnc(N3CCCN(Cc4cccc(O)c4)CC3)c2)c1`: the growth inhibition in assay [1] is 13%; in assay [4], 84% (active). Besides, the values for the inhibition in assay [2] and in assay [3] were -21% and 3%, respectively. Moreover, the outcome in assay [5], in assay [6], in assay [7] and in assay [8] was inactive.
Consider `COc1ccc2ccc(OC)c(CNCCCCCCNCc3c(OC)ccc4ccc(OC)cc34)c2c1`, for which the growth inhibition was 32% in assay [1] and 101% (active) in assay [4]. Also, the inhibition in assay [2] is 100% (active); in assay [3], -6%. The result in assay [5], in assay [6], in assay [7] and in assay [8] was inactive.
Consider `CSC1=NC(=Nc2c(C)cccc2C)C2(CCC(C(C)(C)C)CC2)N1c1ccc(O)cc1` (stereo not given), for which the figures for the growth inhibition in assay [1] and in assay [4] were 93% (active) and 97% (active), respectively. Moreover, the inhibition in assay [2] was 5%; in assay [3], 1%. Moreover, the outcome in assay [5], in assay [6], in assay [7] and in assay [8] was inactive.
Turning to `Cc1ccc(C(=O)NC2CCN(CCNC(=O)Nc3cc(C)nc4ccccc34)CC2)cc1`, the figures for the growth inhibition in assay [1] and in assay [4] were 76% (active) and 98% (active), respectively. For the same molecule, the inhibition in assay [2] was -12%; in assay [3] it was -8%. Further, the result in assay [5], in assay [6], in assay [7] and in assay [8] was inactive.
For `CN(C)C(=O)CC(=O)NCc1c(Cl)cccc1Cl`, the growth inhibition in assay [1] is 2%; in assay [4], 95% (active). For the same molecule, the inhibition in assay [2] was 2%; in assay [3] it was -4%. Besides, the outcome in assay [5], in assay [6], in assay [7] and in assay [8] was inactive.
As for `COc1cc(-c2ccc3c(-c4ccc(C(=O)N5CCN(C)CC5)cc4)[nH]nc3n2)cc(OC)c1OC`, the growth inhibition in assay [1] was 54% (active); in assay [4], 91% (active). For the same molecule, the figures for the inhibition in assay [2] and in assay [3] were 27% and 4%, respectively. Moreover, the outcome in assay [5], in assay [6], in assay [7] and in assay [8] was inactive.
Take `CCNc1cc(C(=O)N[C@@H](Cc2ccccc2)[C@H](O)CNC23CC4CC(CC(C4)C2)C3)cc(N2CCCCS2(=O)=O)c1`: the growth inhibition in assay [1] was 99% (active); in assay [4], 98% (active). The inhibition in assay [2] was 3%; in assay [3] it was -2%. The result in assay [5], in assay [6], in assay [7] and in assay [8] was inactive.
On to `CCNc1cc(C(=O)N[C@@H](Cc2ccccc2)[C@H](O)CN[C@@H](C)c2ccccc2)cc(N2CCCC2=O)c1`, for which the results for the growth inhibition in assay [1] and in assay [4] were 96% (active) and 98% (active), respectively. The inhibition is 7% in assay [2] and 8% in assay [3]. The outcome in assay [5], in assay [6], in assay [7] and in assay [8] was inactive.
